Screening data as filed in PubChem BioAssay.
VP16 counter = Gal4-VP16 reporter inhibition counter-screen. Drosophila S2 Gal4-VP16 UAS-luciferase, luminescence, 20 h. Potency, µM (series often up to 53.6 µM), for inactives: top-dose activity, negative = inhibition, usual class: inhibitors. actives 3.5% (n = 310,000);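 further: Gal4-VP16 expression switched on by copper sulfate through the metallothionein promoter; on the % scale 0 is the no-effect control and ±100 the full control effect; nearly all actives have a fitted effect of over 50% in size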
HepG2 viability = counter-screen for TGF-b inhibitors: cytotoxicity in HepG2 cells. Potency, µM (highest dose often 46.1 µM), inactives show at the highest dose activity change, negative = cytotoxicity, most hits filed as cytotoxic. actives 0.76% (n = 410,000). HepG2 CAGA-GFP viability, ATP luminescence, 18 h. AID 588856
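HepG2 CAGA-GFP cells (1000/well, DMEM with 1% FBS) received compound, then TGF-beta at 500 pg/mL final, and were incubated 18 hours at 37 degrees C. Viability was read by CellTiter-Glo luminescence. Media-only wells were set as complete cell-killing and DMSO as no toxicity.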
ATXN viability = cell viability loss in ATXN counter-screen; S2 cells (HEK-293 line with an ATXN2-luciferase reporter) viability, CellTiter-Fluor protease fluorescence, 24 h; Potency, µM (titrated, usually from 56.7 µM), hits mostly cytotoxic; AID 651635; actives 0.49% (n = 400,000); further: nearly all actives have a fitted effect of over 40% in size
RORgamma inh = ROR gamma (mouse) transcription inhibition; P51450; Potency, µM (highest dose often 53.6 µM), inactives show top-dose activity change, negative = inhibition, hits mostly inhibitors; Drosophila S2 Gal4-RORgamma UAS-luciferase reporter, 20 h; actives 5.4% (n = 310,000); further: on the % scale 0 is the no-effect control and ±100 the full control effect; nearly all actives have a fitted effect of over 60% in size
Target sequence (P51450 whole entry, looked up, the tested form may be a part): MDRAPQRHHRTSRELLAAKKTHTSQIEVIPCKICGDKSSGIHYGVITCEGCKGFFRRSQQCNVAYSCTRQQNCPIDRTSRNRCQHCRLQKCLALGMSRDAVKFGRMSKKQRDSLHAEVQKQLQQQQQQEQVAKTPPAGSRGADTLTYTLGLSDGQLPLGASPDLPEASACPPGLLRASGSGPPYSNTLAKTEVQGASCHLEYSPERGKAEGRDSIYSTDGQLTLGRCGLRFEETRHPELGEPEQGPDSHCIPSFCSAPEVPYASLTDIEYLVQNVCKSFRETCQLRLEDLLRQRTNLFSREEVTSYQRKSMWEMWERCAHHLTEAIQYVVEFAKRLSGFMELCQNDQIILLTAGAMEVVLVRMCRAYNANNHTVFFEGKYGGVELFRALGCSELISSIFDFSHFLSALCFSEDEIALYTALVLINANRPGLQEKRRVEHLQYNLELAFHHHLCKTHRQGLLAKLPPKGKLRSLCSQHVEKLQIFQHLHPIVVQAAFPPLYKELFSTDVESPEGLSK
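Drosophila Schneider cells stably carrying a metallothionein-driven Gal4 DBD–ROR gamma fusion and a UAS-Photinus luciferase reporter were exposed to compound for 1 hr, then induced with copper sulfate (700 uM final) for 20 hr at ambient temperature before luminescence reading.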
TGFb SMAD3 inh = inhibitors of TGF-b signaling. actives 1.2% (n = 410,000). Potency, µM (top dose mostly 46.1 µM), for the others: at the top dose activity, negative = inhibition, most hits filed as inhibitors. AID 588855. HepG2 CAGA-GFP TGF-b/SMAD3 reporter, GFP fluorescence, 18 h; TGF-beta stimulated, 500 pg/mL final; further: on the % scale 0 is the no-effect control and ±100 the full control effect; nearly all actives have a fitted effect of over 65% in size
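Inhibition of TGF-beta-driven CAGA-GFP reporter expression in HEPG2 cells is measured by cellular GFP fluorescence after 18 h stimulation with 500 pg/mL recombinant TGF-beta in 1% FBS medium at 37 degrees C.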
ATXN2 expr inh = reduces ATXN2 reporter expression in HEK-293 cells | actives 0.72% (n = 360,000) | Potency, µM (titrated, usually from 57 µM), for the others: top-dose activity change, negative = inhibition, hits mostly inhibitors | HEK-293 ATXN2-luciferase reporter, luminescence, 24 h | AID 1745845; further: on the % scale 0 is the no-effect control and ±100 the full control effect; nearly all actives have a fitted effect of over 55% in size
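qHTS (up to 57 uM final) was run with 24 h compound exposure of reporter cells at 37 °C. Each well was multiplexed: SteadyGlo luminescence measured ATXN2-luciferase expression after a fluorogenic Gly-Phe-AFC viability readout (25 uM final).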
An asterisk follows results filed as active; i = inactive; ? = inconclusive; . = no result shown; ! = not active in a repeat; [ ] = dose if it differs, or a comment. Sampled rows, rich in hits. Any-hit rate of the full collection: about 6.1%. The call rests on the fitted dose curve; in most records, active means well fitted curve in the direction sought with a large enough effect; inconclusive means small, poorly fitted or top-dose-only effect, or another doubt; inactive means no such curve, though single readings can be large; an effect the other way counts as inactive or inconclusive. Potency means the concentration at half of the fitted maximal effect.

SMILES	VP16 counter	HepG2 viability	ATXN viability	RORgamma inh	TGFb SMAD3 inh	ATXN2 expr inh
CCC(=O)OCC(=O)C1(OC(=O)CC)C(C)CC2C3C(Cl)CC4=CC(=O)C=C[C@@]4(C)C3C(O)C[C@@]21C (stereo not given in full)	-27.1%	.	.	12.6µM*	.	.
CCCC(=O)NC(c1ccccc1OC)c1ccc2cccnc2c1O (stereo not given)	2.24µM*	-21.1%	i	5.01µM*	-15.4%	?
O=S(c1ccc2ccccc2c1)c1cnns1 (stereo not given)	?	2.3%	i	11.2µM*	-22.4%	-5.7%
O=C(Cc1cccc2ccccc12)N/N=C/c1ccc2cccc(O)c2n1	?	-36.6%	i	12.6µM*	?	?
c1ccc(-c2nc(N3CCOCC3)c3ccccc3n2)nc1	5.62µM*	-19.5%	?	2.51µM*	2.2%	-25.8%
C(=C\c1ccnc2ccccc12)/c1cccnc1	.	-36.4%	.	.	2.6%	.
COC/C=C/C1=CC2=CC(=O)C(C)(OC(=O)CCc3ccccc3)C(=O)C2=CO1 (stereo not given)	-1.9%	.	.	-11.4%	.	.
COc1ccc(CCCc2n[nH]c(=S)o2)cc1	4.6%[10 µM]	4.5%	i	12.6µM*	-0.1%	0.2%
O=C(Nc1cccnc1)c1cc(-c2cc(Cl)ccc2O)n[nH]1	11.6%	-31.0%	i	18.1%	-7.6%	.
CCOCCn1ccc2c(OCC(=O)Nc3ccc(OC(F)(F)F)cc3)cccc2c1=O	.	-30.0%	i	.	-12.5%	-3.5%
CC(COc1ccccc1)NN (stereo not given)	.	.	i	.	.	-0.4%
COc1ccc(NC(=O)C2COc3ccccc3C2)cc1Cl (stereo not given)	.	-2.1%	i	.	19.2%	-8.0%
Cc1cccc(-n2cnc3c(c2=O)c2nc4ccccc4nc2n3Cc2ccco2)c1	-28.1%	11.8%	?	?	11.8%	-3.3%
CCn1cc(C(=O)O)c(=O)c2cnc(N3CCN(C(=S)NC(=O)c4ccc(F)c(F)c4)CC3)nc21	?	6.5%	i	2.51µM*	8.3%	2.7%
Cc1cc[n+](-c2ccccc2)c2ccccc12	11.2µM*	-16.7%	i	28.5%	-22.7%	-22.6%
O=S(=O)(Nc1ccc(Cc2ccncc2)cc1)c1ccc(Cl)c(Cl)c1	?	-33.8%	i	37.8%	?	-24.1%
COC(=O)[C@H](C)NC(=O)C/C=C\[C@@H](C)[C@@H](CO)OC	-13.8%[10 µM]	.	.	10.9%[10 µM]	.	.
CCCCNC(=S)NNC(=O)c1csc(C)c1CC	-27.3%	-2.7%	i	2.82µM*	-1.7%	22.3%
Cc1ccc(CNC(=O)CCCCCn2c(=O)c3sccc3n(CC(=O)C(C)(C)C)c2=O)cc1	.	-7.9%	?	.	-16.2%	-16.6%
Cc1cc(Cl)ccc1NC(=S)NCCc1ccc(Cl)cc1	5.01µM*	-34.8%	i	6.31µM*	?	?
Oc1ccc(CN2CCc3ccccc3C2)c2cccnc12	?	-62.8%	.	1µM*	?	?
c1ccc(CN2CCN(c3nc(-c4ccccn4)nc4ccccc34)CC2)cc1	2.82µM*	-10.9%	i	1.41µM*	7.0%	7.6%
CN1c2ccccc2-c2nc3ccccc3n2C1c1ccncc1 (stereo not given)	8.8%	-21.4%	i	-29.7%	0.6%	-7.8%
O=CNc1c(Cl)cc2c(c1Cl)Cc1cc([N+](=O)[O-])ccc1-2	.	-31.8%	i	.	3.16µM*	-5.6%
COc1cccc(-c2ccc(NC(=O)C3CCCN(Cc4cccc(C)n4)C3)cc2)c1 (stereo not given)	.	-59.3%	?	.	?	.
SMILES	VP16 counter	HepG2 viability	ATXN viability	RORgamma inh	TGFb SMAD3 inh	ATXN2 expr inh
COc1ccccc1N1CCN(C(=O)c2cn(C)c3ccc(S(=O)(=O)N(C)C4CCCCC4)cc3c2=O)CC1	.	9.8%	?	.	7.7%	-0.3%
CCNC(=S)N/N=C/c1ccccc1[N+](=O)[O-]	?	3.8%	i	4.47µM*	2.3%	9.3%
COc1cccc(Nc2nc(C(N)C3CCCCC3)cs2)n1 (stereo not given)	.	15.8µM*	.	.	?	0.0%
Cc1cccc(NC(=O)c2ccc(S(=O)(=O)N3CCCCC3C)cc2)n1 (stereo not given)	.	-72.7%	i	.	0.2%	-2.2%
CCCCNC(=S)Nc1ccc(Oc2ccccc2)cc1	5.62µM*	-36.8%	i	1.41µM*	?	-10.5%
COc1cc(/C=N/Nc2nc(=O)[nH]nc2C)cc([N+](=O)[O-])c1O	-3.8%	-4.8%	i	-47.4%	24.6%	.
Cc1c(Cl)cccc1NC(=S)NCc1ccco1	?	-3.6%	i	5.01µM*	-16.0%	.
C=CCNC(=S)NNC(=O)c1cccc2ccccc12	-27.2%	-11.2%	i	1.12µM*	-14.2%	-8.4%
CCCC1=Nc2cc(C(=O)N3CCC(C(=O)OCC)CC3)ccc2Sc2ccccc21	8.9%	-9.0%	i	28.5%	12.6µM*!	-0.2%
COCCCNc1nc2ccccc2nc1NS(=O)(=O)c1ccc(Cl)cc1	-1.8%	-14.4%	i	17.4%	-3.5%	.
O=[N+]([O-])c1ccc2c(c1)C(O)n1nc(-c3ccc(Cl)cc3Cl)nc1S2 (stereo not given)	?	1.4%	i	11.2µM*	5.7%	1.5%
Cc1ccc(NC(=O)c2nc[nH]c2C(=O)N2CCN(c3ccccc3)CC2)cc1	12.6µM*	-2.4%	i	4.47µM*	?	5.7%
C/C=C/c1ccc(O)c(OC)c1	2.5%	-14.7%	i	-3.4%[10 µM]	-2.0%	-3.3%
Cc1cccc(-c2nsc(SCC(=O)N3CCCC3)n2)c1	?	-30.6%	i	7.08µM*	6.5%	14.2%
COCCN(C(=S)Nc1cccc(C)c1C)C(C)c1ccco1 (stereo not given)	?	1.6%	i	11.2µM*	1.8%	-5.9%
COc1cccc(C2NC(c3cccc(OC)c3O)C(C)C(=O)C2C)c1O (stereo not given)	4.47µM*	-7.2%	i	3.16µM*	22.6%	?
CCc1ccc(N2CC(c3nnc(NC(=O)c4ccco4)s3)CC2=O)cc1 (stereo not given)	.	2.4%	i	.	-1.4%	-0.8%
COc1ccc(CCNC(=S)Nc2cccc3ccccc23)cc1	11.2µM*	-19.3%	i	5.01µM*	?	28.7%
